Inconclusive results are not listed. Where a call stands in place of a potency, no number is given. Activity calls are given as the source filed them. The call rests on the fitted dose curve.
Experiment: qHTS assay for small molecules that induce genotoxicity in human embryonic kidney cells expressing luciferase-tagged ATAD5 - cell viability (AID 651634); further: nearly all actives have a fitted effect of over 25% in size
Settings: HEK293T ATAD5-luc cells viability, CellTiter-Fluor, 15.5 h; series mostly up to 83.3 µM
From the text: National Center for Advancing Translational Sciences [NCATS]
NIH Chemical Genomics Center [NCGC]
U.S. Environmental Protection Agency [EPA]
National Institutes of Environmental Health Sciences [NIEHS]
National Toxicology Program [NTP]
U.S. Food and Drug Administration [FDA]
Enhanced Level of Genome Instability Gene 1 (ELG1; human ATAD5) protein levels increase in response to various types of DNA damage. Using a luciferase reporter-gene tagged with ElG1, a cell-based assay [developed by Kyungjae Myung, NHGRI, NIH] was used to measure the induction of ATAD5 in human embryonic kidney cells (HEK293T). So, increase in luciferase activity can be used to identify the compounds that cause genetic stress. In addition to genotoxicity, these cells were also used to test for cytotoxicity by measuring the protease activity within live cells.
Tox21 Assay Protocol Summary:
For cytotoxicity screening, 2,000 cells in 5 uL/well were dispensed into white, solid-bottom 1536-well plates using a Multidrop Combi (Thermo Scientific) dispenser. Following transfer of 23 nL compound or DMSO vehicle by a pin tool, the plates were incubated 15.5 hr at 37C and 5% CO2. 1 ul CellTiter-Fluor reagent (Promega, Madison, WI) was then added to each plate and following 30 min incubation at 37C, fluorescence intensity was quantified on a ViewLux CCD-based plate reader.

Row | Structure (SMILES) | Potency
1 | CCNc1nc(Cl)nc(NC(C)C)n1 | inactive
2 | C=CC#N | inactive
3 | CCCOC(=O)c1ccccc1C(=O)OCCC | inactive
4 | CNC(=O)O/N=C/C(C)(C)S(C)(=O)=O | inactive
5 | COC(C)(C)CCCC(C)C/C=C/C(C)=C/C(=O)OC(C)C (stereo not given) | inactive
6 | O=C(O)CCCc1ccc(N(CCCl)CCCl)cc1 | inactive
7 | OC[C@@H](O)[C@H]1O[C@@H]2O[C@H](C(Cl)(Cl)Cl)O[C@@H]2[C@H]1O | inactive
8 | C/C=C/c1ccc2c(c1)OCO2 | inactive
9 | Nc1nc(N)nc(NC2CC2)n1 | inactive
10 | O=S(=O)(O)OOS(=O)(=O)O | inactive
11 | O=C/C=C/c1ccccc1 | inactive
12 | COP(=S)(OC)Oc1ccc(SC)c(C)c1 | inactive
13 | CCCCCCCCCCCCCCCCCC(=O)O | inactive
14 | OCCCCO | inactive
15 | N#CN=C(N)N | inactive
16 | CNC(=O)O/N=C/C(C)(C)SC | inactive
17 | CNC(=O)O/N=C(\SC)C(=O)N(C)C | inactive
18 | CC[N+](=O)[O-] | inactive
19 | N#Cc1ccccn1 | inactive
20 | Nc1cccc(Cl)c1 | inactive

Row | Structure (SMILES) | Potency
21 | COc1nc(NC(C)C)nc(NC(C)C)n1 | inactive
22 | O=P1(NCCCl)OCCCN1CCCl (stereo not given) | inactive
23 | OCC(O)CCl (stereo not given) | inactive
24 | COS(=O)(=O)OC | inactive
25 | COP(=S)(OC)SCN1C(=O)c2ccccc2C1=O | inactive
26 | CCOC(=O)CC(SP(=O)(OC)OC)C(=O)OCC (stereo not given) | inactive
27 | O=[N+]([O-])c1ccc(Cl)cc1 | inactive
28 | C=C(C)C(=O)OCC(CC)CCCC (stereo not given) | inactive
29 | OCc1ccco1 | inactive
30 | CSc1nnc(C(C)(C)C)c(=O)n1N | inactive
31 | Nc1cc(Cl)cc(Cl)c1 | inactive
32 | CCOP(=S)(OCC)Oc1cc(C)nc(C(C)C)n1 | inactive
33 | CN(C)C(=O)Cl | inactive
34 | Cc1ccc(O)c(C)c1 | inactive
35 | O=[N+]([O-])c1ccc(Cl)c(Cl)c1 | inactive
36 | CCSC(=O)N1CCCCCC1 | inactive
37 | Cc1cccc(N)c1 | inactive
38 | Cc1cc(Cl)ccc1OC(C)C(=O)O (stereo not given) | inactive
39 | Cc1cccc(C)c1NC(=O)CN1CCCC1=O | inactive
40 | Cl[C@H]1OCCO[C@@H]1Cl | inactive

From PubChem BioAssay (Tox21)
